# The supplement of paper PMC8728848
# Many of the other results were omitted from the sample, so the strongest signals are more common in it than they were.
# B1: SJCP3842 (Schistosoma japonicum) (protein)
# chain: MFKMRIINLVNISTVLLLINLLQTKSRLVGKENGFMLTVSIYGAQLSDKMTSVPVSWTIDYEDPEKSAFKKLVTDSCDTFSEYVKSQIPKGSVDGQCTSHIFQRPGSGSGVSISLTLSFIYVDVTQPDTVALKTELEKHFANFVTIHSHKITQAQFRINQKAIVIPTGDKDAIDGSKWKIIAIIALVALAIVVIGGFIYICVK
# Experiments:
# Test in all cases: glycan array binding signal (z-score within array); higher = stronger binding
# Conditions in all cases: glycan notation: IUPAC condensed, linker removed
# [1] = target: Fuc(a1-2)Gal(b1-3)GalNAc(b1-4)[Neu5Ac(a2-3)]Gal(b1-4)Glc
# Outline: (§1)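 Glycan array binding is given as a within-array Z-score, which can be read as non-binding when negative. The arrays, 3228 of them, came from the Consortium for Functional Glycomics database and were retained only where the protein sequence was available. Z-scores were averaged across arrays of the same protein sequence at different concentrations or buffers and across linkers.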
# [2] = target: Fuc(a1-2)[Gal(a1-3)]Gal(b1-4)GlcNAc(b1-2)Man
# Outline: as §1
# [3] = target: Fuc(a1-2)[Gal(a1-3)]Gal(b1-4)GlcNAc(b1-2)Man(a1-3)[Fuc(a1-2)[Gal(a1-3)]Gal(b1-4)GlcNAc(b1-2)Man(a1-6)]Man(b1-4)GlcNAc(b1-4)GlcNAc
# Outline: as §1
# [4] = target: Fuc(a1-2)[Gal(a1-3)]Gal(b1-4)GlcNAc(b1-3)GalNAc
# Outline: as §1
# [5] = target: Fuc(a1-2)[Gal(a1-3)]Gal(b1-4)[Fuc(a1-3)]GlcNAc
# Outline: as §1
# Fuc(a1-4)GlcNAc = target: Fuc(a1-4)GlcNAc
# Outline: as §1
# [6] = target: Gal(a1-3)Gal(b1-3)GlcNAc(b1-2)Man(a1-3)[Gal(a1-3)Gal(b1-3)GlcNAc(b1-2)Man(a1-6)]Man(b1-4)GlcNAc(b1-4)GlcNAc
# Outline: as §1
# [7] = target: Gal(a1-3)Gal(b1-3)GlcNAc(b1-3)GalNAc
# Outline: as §1
# [8] = target: Gal(a1-3)Gal(b1-3)[Fuc(a1-4)]GlcNAc(b1-2)Man(a1-3)[Gal(a1-3)Gal(b1-3)[Fuc(a1-4)]GlcNAc(b1-2)Man(a1-6)]Man(b1-4)GlcNAc(b1-4)GlcNAc
# Outline: as §1
# [9] = target: Gal(a1-3)Gal(b1-4)GlcNAc(b1-2)Man
# Outline: as §1
# [10] = target: Gal(a1-3)Gal(b1-4)GlcNAc(b1-2)Man(a1-3)[Gal(a1-3)Gal(b1-4)GlcNAc(b1-2)Man(a1-6)]Man(b1-4)GlcNAc(b1-4)GlcNAc
# Outline: as §1
# [11] = target: Gal(a1-3)Gal(b1-4)GlcNAc(b1-6)GalNAc
# Outline: as §1
# [12] = target: Gal(a1-3)Gal(b1-4)[Fuc(a1-3)]GlcNAc
# Outline: as §1
# Gal(a1-4)Gal(b1-4)Glc = target: Gal(a1-4)Gal(b1-4)Glc
# Outline: as §1
# [13] = target: Gal(a1-4)Gal(b1-4)GlcNAc(b1-2)Man(a1-3)[Gal(a1-4)Gal(b1-4)GlcNAc(b1-2)Man(a1-6)]Man(b1-4)GlcNAc(b1-4)GlcNAc
# Outline: as §1
# Gal(a1-6)Glc = target: Gal(a1-6)Glc
# Outline: as §1
# [14] = target: Gal(b1-3)GlcNAc(b1-3)Gal(b1-4)GlcNAc(b1-2)[Gal(b1-3)GlcNAc(b1-3)Gal(b1-4)GlcNAc(b1-6)]Man(a1-6)[Gal(b1-3)GlcNAc(b1-3)Gal(b1-4)GlcNAc(b1-2)Man(a1-3)]Man(b1-4)GlcNAc(b1-4)[Fuc(a1-6)]GlcNAc
# Outline: as §1
# [15] = target: Gal(b1-3)GlcNAc(b1-3)Gal(b1-4)GlcNAc(b1-3)Gal(b1-4)GlcNAc(b1-2)[Gal(b1-3)GlcNAc(b1-3)Gal(b1-4)GlcNAc(b1-3)Gal(b1-4)GlcNAc(b1-6)]Man(a1-6)[Gal(b1-3)GlcNAc(b1-3)Gal(b1-4)GlcNAc(b1-3)Gal(b1-4)GlcNAc(b1-2)Man(a1-3)]Man(b1-4)GlcNAc(b1-4)[Fuc(a1-6)]GlcNAc
# Outline: as §1
# Gal(b1-4)Gal = target: Gal(b1-4)Gal
# Outline: as §1
# Gal(b1-4)Glc = target: Gal(b1-4)Glc
# Outline: as §1
# [16] = target: Gal(b1-4)GlcNAc(b1-2)Man(a1-3)Man(b1-4)GlcNAc(b1-4)GlcNAc
# Outline: as §1
# [17] = target: Gal(b1-4)GlcNAc(b1-3)Gal(b1-4)GlcNAc
# Outline: as §1
# [18] = target: Gal3S(b1-4)[Fuc(a1-3)]Glc6S
# Outline: as §1
# Gal3S4S(b1-4)GlcNAc = target: Gal3S4S(b1-4)GlcNAc
# Outline: as §1
# Gal3S6S(b1-4)GlcNAc = target: Gal3S6S(b1-4)GlcNAc
# Outline: as §1
# Gal6S(b1-3)GlcNAc = target: Gal6S(b1-3)GlcNAc
# Outline: as §1
# [19] = target: GalNAc(b1-4)GlcNAc(b1-2)Man(a1-3)[GalNAc(b1-4)GlcNAc(b1-2)Man(a1-6)]Man(b1-4)GlcNAc(b1-4)GlcNAc
# Outline: as §1
# GalNAc3S(b1-4)GlcNAc = target: GalNAc3S(b1-4)GlcNAc
# Outline: as §1
# Glc(b1-4)Glc = target: Glc(b1-4)Glc
# Outline: as §1
# [20] = target: GlcNAc(a1-4)Gal(b1-4)GlcNAc(b1-3)Gal(b1-4)GlcNAc
# Outline: as §1
# [21] = target: GlcNAc(a1-4)Gal(b1-4)GlcNAc(b1-3)Gal(b1-4)GlcNAc(b1-3)Gal(b1-4)GlcNAc
# Outline: as §1
# [22] = target: GlcNAc(b1-2)[GlcNAc(b1-4)]Man(a1-3)[GlcNAc(b1-4)][GlcNAc(b1-2)[GlcNAc(b1-6)]Man(a1-6)]Man(b1-4)GlcNAc(b1-4)[Fuc(a1-6)]GlcNAc
# Outline: as §1
# [23] = target: GlcNAc(b1-2)[GlcNAc(b1-6)]Man(a1-6)[GlcNAc(b1-2)Man(a1-3)]Man(b1-4)GlcNAc(b1-4)GlcNAc
# Outline: as §1
# GlcNAc(b1-3)Gal = target: GlcNAc(b1-3)Gal
# Outline: as §1
# [24] = target: GlcNAc(b1-3)Gal(b1-3)GalNAc
# Outline: as §1
# [25] = target: GlcNAc(b1-3)Gal(b1-4)GlcNAc(b1-3)Gal(b1-4)GlcNAc(b1-2)[GlcNAc(b1-3)Gal(b1-4)GlcNAc(b1-3)Gal(b1-4)GlcNAc(b1-6)]Man(a1-6)[GlcNAc(b1-3)Gal(b1-4)GlcNAc(b1-3)Gal(b1-4)GlcNAc(b1-2)Man(a1-3)]Man(b1-4)GlcNAc(b1-4)[Fuc(a1-6)]GlcNAc
# Outline: as §1
# [26] = target: GlcNAc(b1-3)Gal(b1-4)GlcNAc(b1-3)Gal(b1-4)GlcNAc(b1-3)Gal(b1-4)GlcNAc(b1-3)Gal(b1-4)GlcNAc(b1-2)Man(a1-3)[GlcNAc(b1-3)Gal(b1-4)GlcNAc(b1-3)Gal(b1-4)GlcNAc(b1-3)Gal(b1-4)GlcNAc(b1-3)Gal(b1-4)GlcNAc(b1-2)Man(a1-6)]Man(b1-4)GlcNAc(b1-4)GlcNAc
# Outline: as §1
# [27] = target: GlcNAc(b1-3)[GlcNAc(b1-6)]GalNAc
# Outline: as §1
# [28] = target: GlcNAc(b1-4)GlcNAc(b1-4)GlcNAc(b1-4)GlcNAc(b1-4)GlcNAc
# Outline: as §1
# [29] = target: Man(a1-2)Man(a1-2)Man(a1-6)[Man(a1-3)]Man
# Outline: as §1
# Man(a1-2)Man(a1-3)Man = target: Man(a1-2)Man(a1-3)Man
# Outline: as §1
# [30] = target: Man(a1-2)Man(a1-6)[Man(a1-3)]Man(a1-6)[Man(a1-2)Man(a1-2)Man(a1-3)]Man(b1-4)GlcNAc(b1-4)GlcNAc
# Outline: as §1
# [31] = target: Neu5Ac(a2-3)Gal(b1-3)GalNAc(b1-3)Gal(a1-4)Gal(b1-4)Glc
# Outline: as §1
# [32] = target: Neu5Ac(a2-3)Gal(b1-3)GlcNAc(b1-6)GalNAc
# Outline: as §1
# [33] = target: Neu5Ac(a2-3)Gal(b1-4)GlcNAc(b1-3)Gal(b1-4)GlcNAc
# Outline: as §1
# [34] = target: Neu5Ac(a2-3)Gal(b1-4)[Fuc(a1-3)]GlcNAc(b1-3)GalNAc
# Outline: as §1
# [35] = target: Neu5Ac(a2-6)Gal(b1-4)GlcNAc(b1-2)Man(a1-3)[GlcNAc(b1-4)][Neu5Ac(a2-6)Gal(b1-4)GlcNAc(b1-2)Man(a1-6)]Man(b1-4)GlcNAc(b1-4)GlcNAc
# Outline: as §1
# [36] = target: Neu5Ac(a2-6)Gal(b1-4)GlcNAc(b1-2)Man(a1-6)Man(b1-4)GlcNAc(b1-4)GlcNAc
# Outline: as §1
# [37] = target: Neu5Ac(a2-6)Gal(b1-4)GlcNAc(b1-3)Gal(b1-4)GlcNAc(b1-3)Gal(b1-4)GlcNAc(b1-2)Man(a1-3)[Neu5Ac(a2-6)Gal(b1-4)GlcNAc(b1-3)Gal(b1-4)GlcNAc(b1-3)Gal(b1-4)GlcNAc(b1-2)Man(a1-6)]GalNAc
# Outline: as §1
# [38] = target: Neu5Ac(a2-8)Neu5Ac(a2-3)Gal(b1-3)GalNAc(b1-4)[Neu5Ac(a2-8)Neu5Ac(a2-3)]Gal(b1-4)Glc
# Outline: as §1
# [39] = target: Neu5Ac(a2-8)Neu5Ac(a2-3)Gal(b1-4)Glc
# Outline: as §1
# [40] = target: Neu5Ac(a2-8)Neu5Ac(a2-8)Neu5Ac(a2-3)[GalNAc(b1-4)]Gal(b1-4)Glc
# Outline: as §1
# [41] = target: Neu5Gc(a2-3)Gal(b1-3)[Fuc(a1-4)]GlcNAc
# Outline: as §1
# [42] = target: Neu5Gc(a2-3)Gal(b1-4)[Fuc(a1-3)]GlcNAc
# Outline: as §1
binder,measurement,setting,value
B1,glycan array binding signal (z-score),[1],0.207
same,glycan array binding signal (z-score),[2],-1.05
same,glycan array binding signal (z-score),[3],0.46
same,glycan array binding signal (z-score),[4],0.343
same,glycan array binding signal (z-score),[5],0.536
same,glycan array binding signal (z-score),Fuc(a1-4)GlcNAc,4.44
same,glycan array binding signal (z-score),[6],3.31
same,glycan array binding signal (z-score),[7],0.153
same,glycan array binding signal (z-score),[8],2.45
same,glycan array binding signal (z-score),[9],-1.09
same,glycan array binding signal (z-score),[10],-0.76
same,glycan array binding signal (z-score),[11],-0.327
same,glycan array binding signal (z-score),[12],0.63
same,glycan array binding signal (z-score),Gal(a1-4)Gal(b1-4)Glc,-1.04
same,glycan array binding signal (z-score),[13],2.55
same,glycan array binding signal (z-score),Gal(a1-6)Glc,-1.59
same,glycan array binding signal (z-score),[14],1.25
same,glycan array binding signal (z-score),[15],1.37
same,glycan array binding signal (z-score),Gal(b1-4)Gal,-0.475
same,glycan array binding signal (z-score),Gal(b1-4)Glc,-1.59
same,glycan array binding signal (z-score),[16],-0.919
same,glycan array binding signal (z-score),[17],-0.05
same,glycan array binding signal (z-score),[18],2.61
same,glycan array binding signal (z-score),Gal3S4S(b1-4)GlcNAc,-0.987
same,glycan array binding signal (z-score),Gal3S6S(b1-4)GlcNAc,2.36
same,glycan array binding signal (z-score),Gal6S(b1-3)GlcNAc,-0.626
same,glycan array binding signal (z-score),[19],0.2
same,glycan array binding signal (z-score),GalNAc3S(b1-4)GlcNAc,0.48
same,glycan array binding signal (z-score),Glc(b1-4)Glc,-0.571
same,glycan array binding signal (z-score),[20],-0.28
same,glycan array binding signal (z-score),[21],2.47
same,glycan array binding signal (z-score),[22],0.364
same,glycan array binding signal (z-score),[23],-0.597
same,glycan array binding signal (z-score),GlcNAc(b1-3)Gal,-1.01
same,glycan array binding signal (z-score),[24],-0.211
same,glycan array binding signal (z-score),[25],1.43
same,glycan array binding signal (z-score),[26],-0.488
same,glycan array binding signal (z-score),[27],-0.578
same,glycan array binding signal (z-score),[28],0.984
same,glycan array binding signal (z-score),[29],-0.903
same,glycan array binding signal (z-score),Man(a1-2)Man(a1-3)Man,-1.03
same,glycan array binding signal (z-score),[30],-0.995
same,glycan array binding signal (z-score),[31],0.587
same,glycan array binding signal (z-score),[32],1.36
same,glycan array binding signal (z-score),[33],1.89
same,glycan array binding signal (z-score),[34],2.37
same,glycan array binding signal (z-score),[35],-0.194
same,glycan array binding signal (z-score),[36],2.88
same,glycan array binding signal (z-score),[37],4.64
same,glycan array binding signal (z-score),[38],3.14
same,glycan array binding signal (z-score),[39],-1.34
same,glycan array binding signal (z-score),[40],0.881
same,glycan array binding signal (z-score),[41],-0.715
same,glycan array binding signal (z-score),[42],0.854
